“And” between values parts separate entries of the source, which are not always exact repeats. Identical values can stand only once. Records with an inconclusive call do not appear. The source made the active and inactive calls. Calls follow the shape of the dose curve; as a rule, active = well fitted inhibition curve with a large enough effect in the signal ratio in the repeat runs (not every such curve was filed as active); inconclusive = weak or mixed curves, or effect the other way; inactive = no such curve, though single readings can be large or run the other way; the % refers to the signal ratio.
These molecules were tested against Androgen receptor (Homo sapiens) (UniProt P10275) (assay: qHTS assay to identify small molecule antagonists of the androgen receptor (AR) signaling pathway (AID 743035)). Settings: HEK293 AR-UAS-bla, R1881-stimulated, beta-lactamase FRET, 16 h; series mostly up to 58.5 µM.
Sequence of Androgen receptor (Homo sapiens) (P10275 whole entry, looked up): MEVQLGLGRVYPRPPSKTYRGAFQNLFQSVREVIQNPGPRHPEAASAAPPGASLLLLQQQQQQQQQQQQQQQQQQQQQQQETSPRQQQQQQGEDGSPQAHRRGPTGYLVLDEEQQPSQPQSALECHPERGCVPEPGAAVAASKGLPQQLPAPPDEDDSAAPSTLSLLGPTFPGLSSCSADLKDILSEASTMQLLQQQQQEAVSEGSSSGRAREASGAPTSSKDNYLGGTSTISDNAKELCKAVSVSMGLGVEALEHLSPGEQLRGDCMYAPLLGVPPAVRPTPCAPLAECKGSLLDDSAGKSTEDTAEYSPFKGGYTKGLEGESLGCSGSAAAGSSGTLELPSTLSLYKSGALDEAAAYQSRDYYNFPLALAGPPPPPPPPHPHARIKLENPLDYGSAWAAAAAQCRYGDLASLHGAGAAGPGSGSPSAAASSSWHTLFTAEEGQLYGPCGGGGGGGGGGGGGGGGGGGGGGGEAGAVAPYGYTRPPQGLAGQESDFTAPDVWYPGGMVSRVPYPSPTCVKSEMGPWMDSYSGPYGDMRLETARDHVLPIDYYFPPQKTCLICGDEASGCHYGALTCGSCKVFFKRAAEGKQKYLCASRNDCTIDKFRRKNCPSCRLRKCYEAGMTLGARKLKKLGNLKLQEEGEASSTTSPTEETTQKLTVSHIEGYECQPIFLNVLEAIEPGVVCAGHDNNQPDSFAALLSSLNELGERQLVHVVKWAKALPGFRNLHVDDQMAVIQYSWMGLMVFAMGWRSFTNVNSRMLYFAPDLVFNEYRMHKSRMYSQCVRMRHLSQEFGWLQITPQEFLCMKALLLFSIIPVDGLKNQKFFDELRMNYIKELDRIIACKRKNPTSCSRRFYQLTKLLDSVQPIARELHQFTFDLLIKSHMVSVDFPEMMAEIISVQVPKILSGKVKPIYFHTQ
Description: National Center for Advancing Translational Sciences [NCATS]
NIH Chemical Genomics Center [NCGC]
U.S. Environmental Protection Agency [EPA]
National Institutes of Environmental Health Sciences [NIEHS]
National Toxicology Program [NTP]
U.S. Food and Drug Administration [FDA]
Androgen receptor (AR), a nuclear hormone receptor, plays a critical role in AR-dependent prostate cancer and other androgen related diseases. Endocrine disrupting chemicals (EDCs) and their interactions with steroid hormone receptors like AR may cause disruption of normal endocrine function as well as interfere with metabolic homeostasis, reproduction, developmental and behavioral functions. To identify the compounds that inhibit AR signaling, GeneBLAzer AR-UAS-bla-GripTite cell line (Invitrogen, Carlsbad, CA, USA) containing a beta-lactamase reporter gene under control of an Upstream Activator Sequence (UAS) stably integrated into HEK293 cells was used to screen the Tox21 10K compound library.
Tox21 Assay Protocol Summary:
AR-bla cells were dispensed at 2,000 cells/5 uL of assay medium per well into black wall/clear-bottom 1536-well plates using a Multidrop Combi (ThermoFisher Scientific, Waltham, MA) dispenser. After the assay plates were incubated at a 37C and 5% CO2 for 4 hr, 23 nL of compounds dissolved in DMSO, positive controls or DMSO only was transferred to the assay plate by a Pintool station (Kalypsys, San Diego, CA), followed by addition of 1 uL of agonist (R1881) in culture medium using a Bioraptr Flying Reagent Dispenser (FRD) workstation (Beckman Coulter, Indianapolis, IN, USA). The plates were incubated at a 37C and 5% CO2 for 16 h. After 1 uL of LiveBLAzerTM B/G FRET substrate was added using a Bioraptr FRD, the plates were incubated at room temperature for 2 h and fluorescence intensity was measured by an Envision plate reader (PerkinElmer, Shelton, CT).
`FC(Cl)(Cl)Cl` was tested, and the Potency was “inactive”.
With `CN(C)CCc1c[nH]c2ccc(O)cc12` the Potency was “inactive”.
In the case of `C[C@H]1O[C@@H](O[C@H]2[C@@H](O)C[C@H](O[C@H]3[C@@H](O)C[C@H](O[C@H]4CC[C@@]5(C)[C@H](CC[C@@H]6[C@@H]5CC[C@]5(C)[C@@H](C7=CC(=O)OC7)CC[C@]65O)C4)O[C@@H]3C)O[C@@H]2C)C[C@H](O)[C@@H]1O`, the Potency is reported as 425 nM (active) and 124 nM (active).
For `COc1cccc(C(=O)CCN[C@@H](C)[C@H](O)c2ccccc2)c1`, the Potency was “inactive”.
`CCCCCCCCCCCCCCCCCCn1cc[n+](C)c1` was tested, and the Potency was 3.87 µM (active).
For `CCOC(=O)C1(c2ccccc2)CCN(CCC(C#N)(c2ccccc2)c2ccccc2)CC1`, the Potency was 10.7 µM (active) and 13.4 µM (active).
`O=c1oc2ccccc2c(O)c1Cc1c(O)c2ccccc2oc1=O` was tested, and the Potency was “inactive”.
For `O=C(CCl)Nc1ccccc1`, the Potency was 15.5 µM (active).
For `COc1ccc(/C(=C/C(=O)N2CCOCC2)c2ccc(Cl)cc2)cc1OC`, the Potency was “inactive”.
In the case of `CC(C)N1C(=O)N(c2ccccc2)CSC1=NC(C)(C)C`, the Potency is reported as “inactive”.
With `CC(=O)/C=C/c1ccc2c(c1)OCO2` the Potency was 12.4 µM (active).
With `N#CCCSCCC#N` the Potency was “inactive”.
For `ClC1=C(Cl)C2(Cl)C3C(Cl)C(Cl)CC3C1(Cl)C2(Cl)Cl` (stereo not drawn), the Potency was 48.8 µM (active) and 43.6 µM (active).
For `C=CC(=O)OCC(COC(=O)C=C)(COC(=O)C=C)COC(=O)C=C`, the Potency was 4.36 µM (active).
In the case of `Cc1cc(N=Nc2ccccc2C)ccc1N`, the Potency is reported as 21.9 µM (active).
`CCN(CC)c1c([N+](=O)[O-])cc(C(F)(F)F)c(N)c1[N+](=O)[O-]` was tested, and the Potency was 43.6 µM (active).
`COC(=O)N(C(=O)N1CO[C@@]2(C(=O)OC)Cc3cc(Cl)ccc3C2=N1)c1ccc(OC(F)(F)F)cc1` was tested, and the Potency was 6.69 µM (active).
With `CCCSP(=O)(OCC)SCCC` the Potency was “inactive”.
For `C[C@@H]1O[C@@H](O[C@H]2C[C@@H](O)[C@]3(CO)[C@H]4[C@H](O)C[C@]5(C)[C@@H](C6=CC(=O)OC6)CC[C@]5(O)[C@@H]4CC[C@]3(O)C2)[C@H](O)[C@H](O)[C@H]1O`, the Potency was 213 nM (active) and 190 nM (active) and 46.5 nM (active).
With `S=C=Nc1cccc2ccccc12` the Potency was 48.5 µM (active).
For `CC(=O)C(Cl)(Cl)Cl`, the Potency was 5.31 µM (active).
With `CNC(C)Cc1ccc2c(c1)OCO2` (stereo not drawn) the Potency was “inactive”.
In the case of `CC(C)(C)OO`, the Potency is reported as “inactive”.

— PubChem BioAssay (Tox21)
Potency is read from the fitted curve at half-maximal effect.
